Results published in the GenesisPotency data set.
The campaign covered roughly 290,000 compounds. About 3,000 (1%) were called active. No stated cut-off is given here; in the data, active means inhibition mostly above about 36% (no sharp cut-off); inactive means mostly below about 34%. This excerpt belongs to a sample that is enriched for actives.

The compounds below were run against T1, Nucleotide-binding oligomerization domain-containing protein 1, Homo sapiens (UniProt Q9Y239) (assay: inhibition of NOD1-driven NF-kB reporter – cell-based, luminescence, uHTS, primary screen (AID 1578)).
T1 sequence (whole entry): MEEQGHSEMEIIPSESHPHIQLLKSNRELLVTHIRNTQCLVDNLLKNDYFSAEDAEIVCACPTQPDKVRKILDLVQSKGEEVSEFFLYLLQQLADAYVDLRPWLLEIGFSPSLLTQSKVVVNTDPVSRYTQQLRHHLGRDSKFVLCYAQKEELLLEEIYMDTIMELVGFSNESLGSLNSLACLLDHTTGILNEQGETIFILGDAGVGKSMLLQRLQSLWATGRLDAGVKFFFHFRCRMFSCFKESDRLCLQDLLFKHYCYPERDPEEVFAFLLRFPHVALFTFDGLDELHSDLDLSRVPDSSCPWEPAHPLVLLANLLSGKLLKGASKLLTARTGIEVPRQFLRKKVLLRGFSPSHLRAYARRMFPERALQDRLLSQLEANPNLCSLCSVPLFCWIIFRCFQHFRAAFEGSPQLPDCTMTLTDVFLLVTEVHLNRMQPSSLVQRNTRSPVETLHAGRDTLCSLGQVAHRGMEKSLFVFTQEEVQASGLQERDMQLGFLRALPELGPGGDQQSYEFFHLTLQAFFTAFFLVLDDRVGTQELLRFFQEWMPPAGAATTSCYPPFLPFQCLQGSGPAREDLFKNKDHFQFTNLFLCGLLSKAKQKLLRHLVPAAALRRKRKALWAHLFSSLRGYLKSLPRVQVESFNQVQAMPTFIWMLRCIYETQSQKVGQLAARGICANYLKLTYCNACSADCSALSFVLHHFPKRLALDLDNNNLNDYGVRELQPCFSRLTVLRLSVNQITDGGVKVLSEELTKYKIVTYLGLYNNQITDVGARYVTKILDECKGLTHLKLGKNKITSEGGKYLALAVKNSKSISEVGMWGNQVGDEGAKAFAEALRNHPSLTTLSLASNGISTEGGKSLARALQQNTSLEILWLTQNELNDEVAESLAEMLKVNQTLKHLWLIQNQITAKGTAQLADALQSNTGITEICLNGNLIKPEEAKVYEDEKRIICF

outcome, active:
CC(=O)c1c(O)c(C)c(O)c2c1OC1=CC(=O)C(C(C)=O)C(=O)[C@@]12C (some centres not stated)
COCCOC(=O)c1[nH]c2c(c1C)C(=O)CC(c1cc(OC)c(OC)c(OC)c1)C2 (configuration not stated)
Cc1cc(C(=O)CSc2nc3ccccc3c(=O)n2C)c(C)n1Cc1ccc2c(c1)OCO2
Cn1c(SC2=CS(=O)(=O)c3ccccc32)nc2ccccc21
O=c1[nH]c(-c2ccccn2)nc2sc(-c3ccccc3)cc12
COc1ccc2cc(C(N)=O)c(=Nc3ccc(C)cc3)oc2c1
CCN(CC)S(=O)(=O)c1ccc(Oc2ccc(S(=O)(=O)N(CC)CC)cc2)cc1
O=C(CN1C(=O)c2ccccc2S1(=O)=O)c1ccc2c(c1)OCCO2
Cc1ccc(OCCN2CCN(c3ncnc4sc(C)c(C)c34)CC2)cc1
Cc1ccc(CS(=O)(=O)c2ncc(Cl)c(C(=O)Nc3nnc(C(C)C)s3)n2)cc1
O=C(Sc1cccc2cccnc12)c1ccc(F)cc1
CC(=O)c1c(C)n(-c2ccccc2)c2ccc(O)cc12
Cc1ccc(Cc2cnc(N3C(=N)SC(C)C3=O)s2)cc1 (configuration not stated)
COc1ccccc1NC(=O)c1cc2cc(Br)ccc2cc1O
c1ccc(C2=Nn3c(nnc3-c3ccncc3)SC2)cc1
COc1ccc(C(=O)CN2C(=O)c3ccccc3S2(=O)=O)cc1
O=C(Nc1ccccn1)C1CCN(c2ncnc3c2nc2n3CCCCC2)CC1
COc1cccc(C(=O)/C=C/Nc2ccc(S(=O)(=O)Nc3cccc(C(C)=O)c3)cc2)c1
NC(=O)c1sc2nc3c(c(-c4ccco4)c2c1N)CCCC3
COC(=O)c1sc(NC(=O)c2cc(-c3ccccc3)nc3ccccc23)c(C#N)c1C
CCOC(=O)c1sc(N2C(=O)C(O)=C(C(=O)c3ccco3)C2c2ccco2)nc1C (configuration not stated)
Clc1ccccc1C1=Nn2c(nnc2-c2ccncc2)SC1
Nc1ncnc(NCc2ccc(F)cc2)c1[N+](=O)[O-]
CC(C)(C)c1cc(NC(=O)CCl)n(-c2ccccc2)n1
Fc1ccccc1/C=N/Nc1nc(-c2ccccn2)nc2ccccc12
CCCC(Oc1ccc(Br)cc1)c1nc2c3cc(OC)c(OC)cc3nc(=S)n2[nH]1 (configuration not stated)
Cc1ccc(-c2csc(NC(=O)C3=NN(c4ccccc4)C(=O)CC3)n2)cc1
O=C(Nc1ccc(S(=O)(=O)N2CCCCC2)cc1)c1ccc(CN2CCc3ccccc3C2)cc1
CCN(CC)S(=O)(=O)c1ccc2[nH]cc(C(=O)NCCC3=CCCCC3)c(=O)c2c1
O=c1c2cc(Cl)ccc2nc(-c2ccc(Cl)c(Cl)c2)n1O
CCOC(=O)c1csc(Nc2nc3ccc(F)cc3s2)n1
Cc1ccc(-c2csc3ncnc(Sc4nnc(CN5CCCCCC5=O)o4)c23)cc1
COc1cccc(NC(=O)Nc2nc(-c3ccc(OC)c(OC)c3)cs2)c1
O=c1cc(C(F)(F)F)[nH]c2ccc(C(F)(F)F)cc12
O=C(CCl)N1N=C(c2ccco2)CC1c1ccco1 (configuration not stated)
COc1ccccc1-c1nnc(SCC(=O)Nc2nc(-c3ccccc3)cs2)n1C
CCOc1ccc(Nc2ncnc3ccc([N+](=O)[O-])cc23)cc1
CCOC(=O)/C=C/C(=O)Nc1cccc([N+](=O)[O-])c1
O=C(Cc1ccc(Cl)cc1)c1c[nH]c(C(=O)NCc2cccnc2)c1
O=C(Nc1nnc(SCc2ccc(F)cc2)s1)c1ccccn1
O=C(NC1CCCCC1)C(c1cccnc1)N(C(=O)CCl)c1ccccc1Cl (configuration not stated)
COc1cccc(CN(C)C(=O)c2cc(COc3ccc4ncccc4c3)on2)c1
Cc1c(C(=O)Nc2nc3ccccc3[nH]2)oc2ccc(Br)cc12
O=C(CCCc1nc(-c2ccc(Cl)cc2)no1)NC1CCCCC1
COc1ccc2[nH]c(=O)c3c(c2c1)OC(C)(C)C=C3
CCCCCCc1cc2cc(S(=O)(=O)c3ccc(F)c(Cl)c3)c(=O)oc2cc1O
C/C(=N\NC(=O)c1cccc2ccccc12)c1ccccn1
CCCn1c(SCC(=O)Nc2nc3c(s2)CCCC3)nc2c1c(=O)n(C)c(=O)n2C
O=S1(=O)C=C(Sc2nc3ccccc3s2)c2ccccc21
O=C(CNC(=O)OCc1ccccc1)Oc1cc2oc(=O)cc(-c3ccccc3)c2cc1Cl
O=C(OCn1ncc(Br)c(Br)c1=O)c1c(F)cccc1F
Cc1cccc(-c2nnc(NC(=O)c3ccc(Cl)cc3)o2)c1
COc1ccc(Br)cc1/C=C/C(=O)c1ccc(NC(C)=O)cc1
O=C(N/N=C/c1ccc([N+](=O)[O-])s1)c1cccc(Br)c1
O=C(Oc1c(Cl)cc(Cl)c2cccnc12)c1ccco1
NC(=O)c1sc2nc3c(c(-c4cccs4)c2c1N)CCCCC3
CC1=C(C(=O)OCc2ccc3c(c2)OCO3)C(c2ccc(Cl)cc2)NC(=O)N1 (configuration not stated)
O=[N+]([O-])c1ccccc1S(=O)(=O)Nc1cccc2cccnc12
COc1ccc(Nc2oc(COc3ccccc3OC)nc2C#N)cc1
C=C1C(=O)[C@@]23[C@H](O)C[C@@H]4C(C)(C)CC[C@H](O)[C@@]4(C)[C@@H]2CC[C@@H]1[C@H]3O
COc1ccc(CCNC(=S)N2CCC(Cc3ccccc3)CC2)cc1OC
Cc1ccnc(NC(=O)Cc2ccc(-c3ccccc3)cc2)c1
Cn1c(/C=C/c2ccc(Cl)cc2Cl)c([N+](=O)[O-])c(=O)n(C)c1=O
CC(=O)c1c(C)[nH]c(C(=O)OCC(=O)Nc2ccc(C)cc2[N+](=O)[O-])c1C
Cc1c(C)n(Cc2ccccc2)c2ncnc(Cl)c12
Cc1ccc(-c2csc(N3CCC(NS(=O)(=O)c4ccc5c(c4)OCCO5)CC3)n2)cc1
CCOc1ccc(-n2c(C)c(C(C)=O)c3cc(OC(C)=O)ccc32)cc1
Cc1ccc(NC(=O)c2ccccc2NS(=O)(=O)c2ccc(Cl)s2)cc1
Cn1c2ccccc2c(=O)c2c(=O)n(C3CCCCC3)c(-c3ccco3)nc21
COc1cc(/C=C2\SC(=N)N(c3ccc(F)cc3)C2=O)ccc1O
CC(C)(C)OC(=O)NCCc1nnc(S(=O)(=O)Cc2ccc(Cl)cc2Cl)o1
Nc1ncc([N+](=O)[O-])c(N2CCCCCC2)n1
COc1ccc(CN(C)Cc2nc(Cc3cccc(F)c3)no2)c2cccnc12
O=C(CCl)c1cc2c3c(c1)CC(=O)N3CCC2
COc1cccc(CNc2ncnc3cc(Cl)ccc23)c1
Cc1ccc(S(=O)(=O)CC#CCOC(=O)c2ccc([N+](=O)[O-])cc2)cc1
CCN(Cc1ccccc1)S(=O)(=O)c1ccc(C(=O)Nc2nnc(C3CC3)o2)cc1
Cc1cc2c(NCc3ccccc3)ncnc2s1.Cl
Cc1ccc(NC(=S)N/N=C/c2ccc([N+](=O)[O-])s2)cc1
Cc1ccccc1-c1nc(CSc2nc3c(c(=O)[nH]2)CCC3)c(C)o1
O=C(Nc1ccc(Cl)c(Cl)c1)Nc1ccccc1NS(=O)(=O)c1cccs1
CC(=O)N1CC(C)Sc2ccc(S(=O)(=O)NCCc3ccc(C)cc3)cc21 (configuration not stated)
CCS(=O)(=O)c1ncc(Cl)c(C(=O)Nc2ccc(C)cc2)n1
COc1ccc(-c2csc(NC(=O)c3ccccc3NS(=O)(=O)c3ccc(C)cc3)n2)cc1
COc1ccc(C(=O)Nc2ccccc2C(=O)N/N=C/c2ccccn2)cc1OC
CCOc1ccc2nc(NC(=O)c3ccccn3)sc2c1
NC(=O)c1sc2nc3c(c(-c4ccccc4)c2c1N)CCC3
COc1ccc(OC)c(NC(=O)CSc2ncnc3c2cnn3-c2ccccc2Cl)c1
Cn1c(=O)c(C#N)c(-c2ccc(F)cc2)c2cc(C(=O)c3cc(Cl)cc(Cl)c3O)cnc21
CC(=O)c1cccc(NS(=O)(=O)c2ccc(-c3cnc(C4CC4)o3)cc2)c1
c1ccc(N2CCN(c3ncnc4sc5c(c34)CCC5)CC2)cc1
CC(C)Cn1c(N)c(C(=O)CSc2ccc3c(c2)OCCO3)c(=O)n(C)c1=O
CC(=O)NC(=C(Cl)Cl)S(=O)(=O)c1ccccc1
CNC(=O)c1nnsc1S(=O)(=O)c1ccc(Cl)cc1
N#CCc1ccc(NC(=O)c2ccc(CN3CCc4ccccc4C3)cc2)cc1
O=c1c(C(c2ccccc2)c2c(O)sc3ccccc3c2=O)c(O)sc2ccccc12
COc1ccccc1-c1cc(C(F)(F)F)nc(S(C)(=O)=O)n1
O=C(Nc1nc(-c2ccccn2)cs1)c1cc(Cl)ccc1[N+](=O)[O-]
COc1ccc2cc3c(N)nn(C(=O)c4ccc(F)cc4)c3nc2c1
Cn1c(=O)c(C(=O)CCl)c(N)n(Cc2ccccc2)c1=O
O=C(Nc1cc(C(F)(F)F)cc(C(F)(F)F)c1)Nc1cnn(-c2ccc([N+](=O)[O-])cc2)c1C(F)(F)F
C=CCN(CC=C)C(=S)NC(=O)c1ccc(-c2ccccc2)cc1
O=S1(=O)Nc2c(ccc3cccnc23)-c2ccccc21
COC(CN(C(=O)CCl)C(C(=O)NC1CCCCC1)c1ccccc1C)OC (configuration not stated)
Cc1ccc(C)c(OCC(=O)Nc2nc3ccc([N+](=O)[O-])cc3s2)c1C
COc1ccc(-c2csc3ncnc(NCCCO)c23)cc1
Cc1csc2ncnc(N3CCN(C(=S)Nc4ccc(F)cc4F)CC3)c12
